Bead autofluor = flagged as autofluorescent in microsphere protease counterscreen; compound autofluorescence counterscreen, microsphere flow cytometry; stronger effect = higher value; fluorescence intensity (no concentration beside the values); 360,000 compounds, 3.1% hits; in the data active = fluorescence intensity above about 16000; inconclusive = no clear call, values can overlap the other calls
Anthrax LF inh2 = anthrax lethal factor protease inhibition. P15917. multiplex microsphere protease cleavage assay, LF. inhibition, % at 10 µM. 360,000 compounds, 0.12% hits. AID 588501
MazF activator = activators of E. coli MazEF toxin-antitoxin RNase; P0AE70; activation, % at 20 µM; AID 504720; 350,000 compounds, 0.32% hits; FAM/BHQ RNA-DNA oligo cleavage fluorescence, 5 h; in the data active = activation above about 50%
Target sequence (P0AE70 whole entry, looked up): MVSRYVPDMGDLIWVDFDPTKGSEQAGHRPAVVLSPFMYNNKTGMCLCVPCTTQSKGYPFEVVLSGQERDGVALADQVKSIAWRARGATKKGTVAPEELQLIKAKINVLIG
BoNT F protease = inhibitors of Botulinum neurotoxin F light chain protease; inhibition, % at 10 µM; AID 588497; Multiplex microsphere protease cleavage assay, flow cytometry; 360,000 compounds, 0.22% hits; in the data active = inhibition above about 35%, passing the limit was not always enough; inconclusive = no clear call, values can overlap the other calls
BoNT A protease = BoNT A light chain protease inhibition. multiplex microsphere protease substrate cleavage, flow cytometry. inhibition, % at 10 µM. 360,000 compounds, 0.17% hits
A number is an active result; 0 = inactive; ? = inconclusive; - = no result shown. An excerpt weighted towards active compounds, which were near 3.6% of everything screened. Rule as the data show it, unless noted: active = inhibition above about 30%; inconclusive = no clear call, values can overlap the other calls; inactive = below that.

SMILES	Bead autofluor	Anthrax LF inh2	MazF activator	BoNT F protease	BoNT A protease
O=C(/C=C/c1ccc(-c2ccccc2[N+](=O)[O-])o1)c1ccc(F)cc1	0	0	0	0	0
O=C(CN1C(=O)C2(OCCO2)c2ccccc21)c1ccc(Cl)cc1	16345	0	0	0	?
COc1ccc(CNCC(O)(c2ccc(F)cc2)c2ccc(F)cc2)cc1	0	0	0	0	0
O=C(Cc1n[nH]c(=O)[nH]c1=O)N/N=C/c1c(O)ccc2ccccc12	0	0	71.3	0	0
O=c1sc2ccccc2n1CCOc1ccccc1	23573	0	0	0	0
Cc1cc(C)n(-c2ccc(NC(=O)C3CCCCN3C(=O)c3ccoc3C)cc2)n1 (centres undefined)	0	0	0	0	0
O=C(NC12CCC(O)C(SC1)/C2=N/O)c1ccccc1 (centres undefined)	19906	0	0	0	0
Cc1nn(CC(=O)NC2CCC(C)CC2)c(C)c1[N+](=O)[O-] (centres undefined)	?	0	0	0	0
CCOc1ccc(Cl)cc1S(=O)(=O)N1CCC(C(=O)NCc2ccncc2)CC1	0	0	0	0	0
C/C(=N\NC1=N[C@H]2CS(=O)(=O)C[C@H]2S1)c1ccccc1	0	0	0	0	0
COc1ccc(OC)c(-c2nn(-c3ccccc3)cc2C(=O)NC2(C)CCS(=O)(=O)C2)c1 (centres undefined)	0	0	0	0	0
CCCCNC(=O)C1c2ccccc2OCC(=O)N1Cc1ccccn1 (centres undefined)	0	0	-	0	0
Cc1cccc(N(CC(=O)N2CCN(c3ccc(F)cc3)CC2)S(C)(=O)=O)c1C	0	0	0	0	0
Cc1ccc(Nc2nc(C(=O)NCc3ccco3)cs2)cc1	21266	0	0	0	0
Cc1ccc(CN(C(=O)c2cc3ccccc3oc2=O)C2CCS(=O)(=O)C2)cc1 (centres undefined)	21783	0	0	0	0
OC[C@@H]1CN(Cc2cccc(C(F)(F)F)c2)C[C@H](n2cnc3c(NCc4ccco4)ncnc32)O1	0	0	-	0	0
Cc1noc(C)c1S(=O)(=O)NC(=O)C1(C)CCN1C(=O)Cc1ccc(Cl)cc1Cl (centres undefined)	0	0	-	0	0
O=C(c1csc2c1CCCC2)N1CCN(c2cccc(C(F)(F)F)c2)CC1	0	0	0	0	0
CCn1c(-c2nonc2NC(=O)c2ccccc2)nc2ccccc21	20786	0	0	0	0
Cn1ccnc1SCC(=O)c1cccc(Br)c1	19955	0	0	0	0
COc1ccc(COc2ccsc2C(=O)Nc2ccc(Cl)cc2)cc1	19044	0	0	0	0
CC(=O)NC(c1ccccc1)c1cccnc1 (centres undefined)	16197	0	0	0	0
Cc1csc(NC(=O)CSc2nsc(SCC(=O)Nc3nc(C)cs3)c2C#N)n1	21632	0	0	0	?
COc1ccc(-c2nnn(CC(=O)N(Cc3cccs3)C(C)C(=O)NC3CCCC3)n2)cc1OC (centres undefined)	0	0	0	0	0
COc1ccc(CCNC(=O)CN(C2CCCCC2)S(C)(=O)=O)cc1OC	0	0	0	0	0
SMILES	Bead autofluor	Anthrax LF inh2	MazF activator	BoNT F protease	BoNT A protease
CCOC(=O)CN1C(=O)/C(=C/c2ccccc2Br)Oc2ccccc21	0	0	0	0	0
CCOC(=O)Cn1c(=O)sc2ccccc21	23284	0	0	0	0
COC(=O)CC1SCCNC1=O (centres undefined)	20974	0	0	0	0
O=C(Oc1c(Cl)cc(Cl)c2ccccc12)N1CCCC1	22642	0	0	0	0
COc1nn(CC(=O)N2N=C(C)CC2(O)C(F)(F)F)cc1[N+](=O)[O-] (centres undefined)	24478	0	0	0	0
COCCn1c(COc2cccc(OC)c2)nnc1SCC(=O)NC1CCCC1	0	0	0	0	0
CCOC(=O)c1c(N)sc(C(=O)N(C)C)c1CN1CCOCC1	20070	0	0	0	0
O=S1(=O)CC2(N3CCOCC3)CCCCC21 (centres undefined)	19624	0	0	0	0
O=C(NC1CCCC1)c1csc2c1CCCC2	19286	0	0	0	0
COc1ccccc1NC(=O)N(C)C[C@H]1Oc2ncc(C#CCN(C)C)cc2C(=O)N([C@H](C)CO)C[C@H]1C	0	0	0	0	0
O=C1/C(=C/c2cccc(O)c2)SC(=S)N1CC1CCCO1 (centres undefined)	0	0	0	0	0
CC(NC(=O)c1ccc(F)cc1)C(c1cccs1)N1CCN(C)CC1 (centres undefined)	21892	0	0	0	0
CCc1ccc2c(c1)CCCN2C(=O)c1ccccc1C(=O)O	19882	0	0	0	0
COC(=O)c1c(/N=C/N(C)C)sc2c1CCN(c1ncc(C(F)(F)F)cc1Cl)C2	0	0	50.6	0	0
O=C(c1ccc(Cl)c(S(=O)(=O)NCc2cccnc2)c1)N1CCCC1	-	-	0	-	-
COCCN(C(=O)COC(=O)CCOc1cccc(C)c1)c1c(N)n(Cc2ccccc2)c(=O)[nH]c1=O	?	0	0	0	0
O=C(CCCSc1nc2ccccc2[nH]1)NCc1ccccc1	0	0	0	0	0
CC(=O)N1CCN(c2ccc(NC(=O)c3ccc4c(c3)OCCO4)cc2)CC1	0	0	0	0	0
COc1ccc(S(=O)(=O)NC2CCCCCC2)cc1C(N)=O	0	0	0	0	0
CCN(CC)S(=O)(=O)c1ccc(C(=O)Nc2c3c(nn2C(C)(C)C)CS(=O)(=O)C3)cc1	23143	0	0	0	0
Cc1cc2cc(CNC(=S)NC3CCCCC3)ccc2[nH]1	0	0	0	0	0
O=C(COC(=O)[C@@H]1CC(O)CN1S(=O)(=O)c1ccc(Cl)cc1)NC(=O)NCc1ccccc1 (some centres undefined)	0	0	0	0	0
CCC(=O)Nn1c(C2CCC2)nc2ccccc2c1=O	0	0	0	0	0
CCOC(=O)c1cnn(CCOC(=O)Cc2cccs2)c1NC(=O)Cc1cccs1	22856	0	0	0	0
Cc1ccc2nc(C3CCN(C(=O)c4ccco4)CC3)[nH]c2c1	23117	0	0	0	0
SMILES	Bead autofluor	Anthrax LF inh2	MazF activator	BoNT F protease	BoNT A protease
COCCCN(C(C)=O)c1nc(-c2ccccc2)cs1	21845	0	0	0	?
Cc1nnc(SCc2ccc(F)cc2)s1	0	0	0	?	0
Cc1ccc(N(CC2CO2)S(=O)(=O)c2ccccc2[N+](=O)[O-])cc1 (centres undefined)	0	0	0	0	0
COC(=O)Cc1c(C)nc2nc(NCc3cccc([N+](=O)[O-])c3)[nH]n2c1=O	19811	0	0	0	0
O=C(O)c1ccc(CSc2nnc(Cc3ccccc3)o2)cc1	16912	0	0	0	0
Cc1noc(C)c1C(=O)NC1=NCCS1	0	0	0	0	0
CCCCCCC(=O)Oc1cccc(C2=CC(=O)CC(C)(C)C2=O)c1	0	0	0	0	0
Cn1c(=O)c2c(nc(NCc3ccc4c(c3)OCO4)n2Cc2ccc(F)cc2)n(C)c1=O	18743	0	0	0	0
CNC(=O)COC(=O)c1cc(=O)[nH]c2ccccc12	23831	0	0	0	0
O=C(c1ccccn1)N1CCN(C(=O)c2ccccn2)CC1	16386	0	0	0	0
Cc1ccc(C(=O)Oc2coc(CSc3nnc(NC(=O)C4CC4)s3)cc2=O)cc1	0	0	0	0	30.0

Bioassay records (PubChem BioAssay)
